Data taken from the supplement of paper PMC12350171.
Where a name gives a salt, the structure may show the parent alone.

How the values were obtained:
Conditions in all cases: 20 µM
[1] = tested on: Salmonella enterica typhimurium; experiment: growth AUC normalised to DMSO control (fraction of control); higher = less growth inhibition, active = hit call of the paper
Method in brief: (§1)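 After two anaerobic passages, pathogens were added at a starting OD578 of 0.01 to pre-reduced mGAM plates holding compound at 20 μM with 1% DMSO; hemin and NAD were supplemented for Haemophilus parainfluenzae. Sealed with breathable membranes, plates were read at OD578 hourly for 24 h, in three biological replicates. The trapezoidal rule, applied up to the exponential-to-stationary transition, gave the growth-curve AUC, which was normalised to DMSO controls on the same plate.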

Shigella flexneri = experiment: as above
Method in brief: as §1

Vibrio cholerae = experiment: as above
Method in brief: as §1

[2] = tested on: Yersinia pseudotuberculosis; experiment: as above
Method in brief: as §1

P. vulgatus RND KO = experiment: growth AUC normalised to DMSO control (median) (fraction of control); higher = less growth inhibition, active = hit call of the paper
Method in brief: (§2)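 After two overnight anaerobic passages, strains were inoculated at OD578 0.01 into mGAM in 96-well plates containing approved-drug library compounds at 20 μM and 1% DMSO. Growth was followed by reading OD578 hourly for 24 h within an anaerobic incubator. Area under the curve, taken by the trapezoidal rule up to the start of stationary phase, was normalised to same-plate vehicle wells, and the median of three biological replicates is listed.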

P. vulgatus WT = experiment: as above
Method in brief: as §2

[3] = tested on: S. enterica typhimurium WT; experiment: as above
Method in brief: as §2

[4] = tested on: S. enterica typhimurium tolC KO; experiment: as above
Method in brief: as §2

Measured: growth AUC normalised to DMSO control
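For growth AUC normalised to DMSO control (median) in this document: active when median AUC fell below 0.1.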

COc1ccc(C(Cl)=C(c2ccc(OC)cc2)c2ccc(OC)cc2)cc1 [Chlorotrianisene]
inactive: [1] 0.994 | Shigella flexneri 0.944 | Vibrio cholerae 0.983 | [2] 1.01 | P. vulgatus RND KO 0.96 | P. vulgatus WT 0.928 | [3] 0.978 | [4] 0.993

c1ccc2c(c1)CCCC2C1=NCCN1 (stereo not drawn) [Tetrahydrozoline hydrochloride]
inactive: [1] 0.981 | Shigella flexneri 0.981 | Vibrio cholerae 0.991 | [2] 0.996 | P. vulgatus RND KO 0.997 | P. vulgatus WT 1 | [3] 0.996 | [4] 1

COc1ccc2c(c1)C(=O)N(CCc1ccc(S(=O)(=O)NC(=O)NC3CCCCC3)cc1)C(=O)C2(C)C [Gliquidone]
inactive: [1] 1 | Shigella flexneri 1.02 | Vibrio cholerae 0.995 | [2] 1 | P. vulgatus RND KO 0.994 | P. vulgatus WT 1.01 | [3] 1.01 | [4] 1

COc1cc(Cc2cnc(N)nc2N)cc(OC)c1OC [Trimethoprim]
active: [1] 0.197 | Shigella flexneri 0.0632 | Vibrio cholerae 0.0115 | [2] 0.157
inactive: P. vulgatus RND KO 0.45 | P. vulgatus WT 0.259 | [3] 0.147 | [4] 0.132

Cc1c(N)c(=O)n(-c2ccccc2)n1C [Ampyrone]
inactive: [1] 0.996 | Shigella flexneri 0.998 | Vibrio cholerae 0.965 | [2] 0.986 | P. vulgatus RND KO 1.04 | P. vulgatus WT 1 | [3] 1 | [4] 1

N=C(N=C(N)N)N1CCOCC1 [Moroxidine hydrochloride]
inactive: [1] 0.999 | Shigella flexneri 1 | Vibrio cholerae 0.991 | [2] 0.965 | P. vulgatus RND KO 1.01 | P. vulgatus WT 1.04 | [3] 1.01 | [4] 0.992

CC(C)[C@H](N)C(=O)OCCOCn1cnc2c(=O)nc(N)[nH]c21 [Valacyclovir hydrochloride]
inactive: [1] 0.993 | Shigella flexneri 1.03 | Vibrio cholerae 0.995 | [2] 1.01 | P. vulgatus RND KO 0.999 | P. vulgatus WT 1.02 | [3] 1 | [4] 1.02

Cc1cc(=O)oc2cc(O)ccc12 [Hymecromone]
inactive: [1] 1.01 | Shigella flexneri 1 | Vibrio cholerae 0.998 | [2] 0.95 | P. vulgatus RND KO 1.03 | P. vulgatus WT 1.05 | [3] 0.999 | [4] 1.02

C=C[C@H]1CN2CC[C@H]1C[C@@H]2[C@@H](O)c1ccnc2ccc(OC)cc12 [Quinidine hydrochloride monohydrate]
inactive: [1] 0.991 | Shigella flexneri 0.996 | Vibrio cholerae 0.985 | [2] 0.991 | P. vulgatus RND KO 0.998 | P. vulgatus WT 1.03 | [3] 0.99 | [4] 0.997

Cc1cc(C(C)(C)CC(C)(C)C)ccc1OCCOCC[N+](C)(C)Cc1ccccc1 [Methyl benzethonium chloride]
inactive: [1] 1.01 | Shigella flexneri 0.999 | Vibrio cholerae 0.943 | [2] 1.02 | [3] 1.01 | [4] 0.962
active: P. vulgatus RND KO 0.0136 | P. vulgatus WT 0.0206

NS(=O)(=O)c1cc2c(cc1Cl)NCNS2(=O)=O [Hydrochlorothiazide]
inactive: [1] 1.02 | Shigella flexneri 0.994 | Vibrio cholerae 1.05 | [2] 1.01 | P. vulgatus RND KO 0.981 | P. vulgatus WT 0.997 | [3] 0.996 | [4] 1.02

Nc1ccc(S(=O)(=O)Nc2ccccn2)cc1 [Sulfapyridine]
inactive: [1] 0.986 | Shigella flexneri 0.95 | Vibrio cholerae 0.984 | [2] 0.994 | P. vulgatus RND KO 1.01 | P. vulgatus WT 1 | [3] 0.998 | [4] 1

Cn1c(=O)c2c(ncn2CCO)n(C)c1=O [Etofylline]
inactive: [1] 0.998 | Shigella flexneri 0.993 | Vibrio cholerae 1.01 | [2] 1.01 | P. vulgatus RND KO 0.998 | P. vulgatus WT 1.02 | [3] 0.999 | [4] 0.993

CCN(CC)CCOC(=O)c1ccc(N)cc1 [Procaine hydrochloride]
inactive: [1] 1 | Shigella flexneri 0.992 | Vibrio cholerae 1.01 | [2] 1 | P. vulgatus RND KO 1.02 | P. vulgatus WT 0.989 | [3] 0.992 | [4] 0.998

CC(C)(C#N)c1cc(Cn2cncn2)cc(C(C)(C)C#N)c1 [Anastrozole]
inactive: [1] 1.02 | Shigella flexneri 1.07 | Vibrio cholerae 1.04 | [2] 0.696 | P. vulgatus RND KO 1.09 | P. vulgatus WT 1.06 | [3] 0.991 | [4] 0.996

CCCC(CCC)C(=O)O [Valproic acid]
inactive: [1] 1.01 | Shigella flexneri 1.02 | Vibrio cholerae 1.05 | [2] 1.01 | P. vulgatus RND KO 1.06 | P. vulgatus WT 1.07 | [3] 1 | [4] 1.01

CC(=O)Nc1ccc(OCC(O)CNC(C)C)cc1 (stereo not drawn) [Practolol]
inactive: [1] 1 | Shigella flexneri 1.03 | Vibrio cholerae 1.02 | [2] 1.01 | P. vulgatus RND KO 1.02 | P. vulgatus WT 1.06 | [3] 1.02 | [4] 1.02

O=C(O)c1ccccc1C(=O)Nc1ccc(S(=O)(=O)Nc2nccs2)cc1 [Phthalylsulfathiazole]
inactive: [1] 1.01 | Shigella flexneri 1.01 | Vibrio cholerae 1.03 | [2] 0.997 | P. vulgatus RND KO 1.03 | P. vulgatus WT 1.03 | [3] 0.993 | [4] 0.998

CCOC(=O)c1ccc(OC(=O)CCCCCNC(=N)N)cc1 [Gabexate mesilate]
inactive: [1] 0.993 | Shigella flexneri 0.973 | Vibrio cholerae 0.987 | [2] 0.932 | P. vulgatus RND KO 0.985 | P. vulgatus WT 1 | [3] 1 | [4] 0.325

Cc1c(N(C)C)c(=O)n(-c2ccccc2)n1C [Amidopyrine]
inactive: [1] 1.01 | Shigella flexneri 1.03 | Vibrio cholerae 1.05 | [2] 1.01 | P. vulgatus RND KO 1 | P. vulgatus WT 1.02 | [3] 1.01 | [4] 0.999

CCOc1ccc(NC(C)=O)cc1 [Phenacetin]
inactive: [1] 0.992 | Shigella flexneri 0.959 | Vibrio cholerae 0.984 | [2] 0.973 | P. vulgatus RND KO 1 | P. vulgatus WT 0.997 | [3] 1 | [4] 1

CCCNC(=O)NS(=O)(=O)c1ccc(Cl)cc1 [Chlorpropamide]
inactive: [1] 1 | Shigella flexneri 1.02 | Vibrio cholerae 1.01 | [2] 0.996 | P. vulgatus RND KO 1.02 | P. vulgatus WT 1.06 | [3] 1.01 | [4] 1.04

CC#C[C@]1(O)CC[C@H]2[C@@H]3CCC4=CC(=O)CCC4=C3[C@@H](c3ccc(N(C)C)cc3)C[C@@]21C [Mifepristone]
inactive: [1] 1.01 | Shigella flexneri 0.988 | Vibrio cholerae 0.994 | [2] 1.01 | P. vulgatus RND KO 0.93 | P. vulgatus WT 0.954 | [3] 0.999 | [4] 0.92

CCC1(c2ccccc2)NC(=O)N(C)C1=O (stereo not drawn) [Mephenytoin]
inactive: [1] 1.01 | Shigella flexneri 0.997 | Vibrio cholerae 1.02 | [2] 1.01 | P. vulgatus RND KO 1 | P. vulgatus WT 1.03 | [3] 1 | [4] 1

C[C@]12C[C@H](O)[C@H]3[C@@H](CCC4=CC(=O)CC[C@@]43C)[C@@H]1CC[C@@H]2C(=O)CO [Corticosterone]
inactive: [1] 1 | Shigella flexneri 0.978 | Vibrio cholerae 0.984 | [2] 0.996 | P. vulgatus RND KO 1 | P. vulgatus WT 1.01 | [3] 1.02 | [4] 1

O=C1O[C@H]([C@@H](O)CO)C(O)=C1O [Ascorbic acid]
inactive: [1] 1.02 | Shigella flexneri 1.07 | Vibrio cholerae 1.02 | [2] 0.989 | P. vulgatus RND KO 1.05 | P. vulgatus WT 1.04 | [3] 1.01 | [4] 0.997

CC(=O)NCCCS(=O)(=O)O [Acamprosate calcium]
inactive: [1] 1 | Shigella flexneri 1.02 | Vibrio cholerae 1 | [2] 0.99 | P. vulgatus RND KO 1.02 | P. vulgatus WT 1.03 | [3] 1 | [4] 0.996

CCC(=O)O[C@]1(C(=O)SCF)[C@H](C)C[C@H]2[C@@H]3C[C@H](F)C4=CC(=O)C=C[C@]4(C)[C@@]3(F)[C@@H](O)C[C@@]21C [Fluticasone propionate]
inactive: [1] 0.996 | Shigella flexneri 1.01 | Vibrio cholerae 1 | [2] 1 | P. vulgatus RND KO 0.998 | P. vulgatus WT 0.988 | [3] 0.993 | [4] 0.998

CCN(CC)CCNC(C(=O)OCCC(C)C)c1ccccc1 (stereo not drawn) [Camylofine chlorhydrate]
inactive: [1] 0.992 | Shigella flexneri 0.991 | Vibrio cholerae 0.953 | [2] 0.997 | P. vulgatus RND KO 1.01 | P. vulgatus WT 1.02 | [3] 1 | [4] 0.973

COCCCOc1ccnc(C[S+]([O-])c2nc3ccccc3[nH]2)c1C (stereo not drawn) [Rabeprazole sodium salt]
inactive: [1] 1.01 | Shigella flexneri 1.04 | Vibrio cholerae 1.02 | [2] 1 | P. vulgatus RND KO 1.05 | P. vulgatus WT 1.01 | [3] 1 | [4] 0.889

CCN(CC)CCOC(=O)C1(c2ccc([N+](=O)[O-])cc2)CCCC1 [Nitrocaramiphen hydrochloride]
inactive: [1] 0.993 | Shigella flexneri 0.993 | Vibrio cholerae 0.974 | [2] 0.996 | P. vulgatus RND KO 1.03 | P. vulgatus WT 1.05 | [3] 1 | [4] 1
